In PubChem BioAssay (NCI):
About 83,000 compounds went through this panel and 20% of them were active in at least one assay; those are over-represented in the sample as a whole.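 Step 1: grow cells in 96-well plates. Step 2: add test compound at a single concentration. Step 3: incubate 48 h. Step 4: record percent growth.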 Values without a mark were called inactive. The source made the active and inactive calls. The calls were made as follows: active = growth percent below 10; inactive = the rest.

Each molecule was assayed on SR leukemia (assay: NCI-60 one-dose screen, 48 h (100 = growth as untreated, 0 = no growth, -100 = all killed)). Conditions: 10 µM unless noted.

Compound | growth
COc1ccc(-c2cn(-c3cccc(C(=O)/C=C/c4ccc(O)c(OC)c4)c3)c(=O)[nH]2)cc1 | 7.01% (active)
Cc1ccccc1N1C(c2ccccc2)=NNC12C=CC(=O)c1c(O)cccc12 (centres undefined) | 97%
COc1cc(Nc2ccnc3ccc(Br)cc23)cc(OC)c1OC | 15.7%
CN1CCN(Cc2ccc(NC(=O)c3cncc(C#Cc4ccc(N)nc4)c3)cc2C(F)(F)F)CC1 | 1.34% (active)
COc1ccc(Sc2[nH]c(C=O)c3ccccc23)cc1 | 16.6%
COCCOCCOCc1n(Cc2ccc3ccccc3n2)c2ccccc2[n+]1Cc1ccc2ccccc2c1 | -37.1% (active)
COc1ccc(C2C3CCc4ccccc4C3=NN2C(=O)c2cc(OC)c(OC)c(OC)c2)cc1O (centres undefined) | 64.2%
O=c1[nH]cnc2nc[nH]c12 | 48.8%
CC(=O)O[C@H]1[C@H](CC#CC#CC[C@@H]2C[C@]3(C)[C@H]4CC=C5[C@H]6[C@@H](C)[C@H](C)CC[C@]6(C(=O)NCCN(CCN)CCN)CC[C@@]5(C)[C@]4(C)CC[C@H]3C(C)(C)[C@H]2OC(C)=O)C[C@]2(C)[C@H]3CC=C4[C@H]5[C@@H](C)[C@H](C)CC[C@]5(C(=O)NCCN(CCN)CCN)CC[C@@]4(C)[C@]3(C)CC[C@H]2C1(C)C | 53.9%
Fc1ccc2nc(-c3ccc(-c4noc(-c5ccc(Cl)cc5)n4)cc3)[nH]c2c1 | 95.6%
CCNS(=O)(=O)c1ccc(C)cc1 | 122%
OC(c1cc(-c2ccc(C(F)(F)F)cc2)nc(-c2ccc(C(F)(F)F)cc2)c1)C1CCCCN1 (centres undefined) | -64.8% (active)
CC1(C)C(N(O)C(=O)Nc2ccc(Cl)cc2)N(c2ccc(Cl)cc2)C(=O)N1CC(=O)N/N=C/C=C/c1ccc([N+](=O)[O-])o1 (centres undefined) | -13.1% (active)
Cc1cc(N=Nc2ccc(-c3ccc(N=Nc4ccc(O)c(C(=O)O)c4)cc3)cc2)c(N)c(N=Nc2ccc(C(=O)O)cc2)c1N | 75.9%
NC(N)=N/N=C\c1cccc(OCc2ccccc2)c1 | 19.4%
CNC(=O)c1ccccc1Sc1ccc2c(/C=C/c3ccccn3)n[nH]c2c1 | 10.4%
CC(=O)c1c(C)nc(-c2cc(C)cc(Cl)c2)nc1-c1cccc(Oc2ccccc2)c1 | 10.1%

Compound | growth
CCN(CC)Cc1cc(Nc2nc(NC3CCC(N(C)C)CC3)c3ccccc3n2)ccc1OC (centres undefined) | 49.6%
Cc1nc2c(-c3cnc(N)nc3)nc(N3CCOCC3)nc2n1C(C)C | 7% (active)
C[C@@H]1C[C@H](N)C[C@H](c2ccncc2NC(=O)c2ccc(F)c(-c3c(F)cccc3F)n2)C1 | -17.7% (active)
Nc1nonc1-c1nc2ccccc2n1Cc1ccc(F)cc1 | 22.3%
C=CC[C@]1(O)CC[C@H]2[C@@H]3CCc4cc(O)ccc4[C@H]3CC[C@@]21C | 38.4%
[Ag].[Ag].[NH-]S(=O)(=O)c1ccc(N=Nc2cc(N=Nc3ccc(S([NH-])(=O)=O)cc3)c3c(NC(=O)C(Cl)Cl)cccc3c2OC(=O)C(Cl)Cl)cc1.[c-]1nccs1.[c-]1nccs1 | 72.1%
CCCCCCCCCCCCCCC(C(=O)OCC)C(=O)OCC | 116%
CN(C)c1ccc(C(c2ccccc2)c2ccc(N(C)C)cc2)cc1 | 68.2%
Cc1n(Cc2ccc3ccccc3n2)cc[n+]1Cc1ccc2ccccc2c1 | 11.6%
FC(F)(F)c1ccc(/C=N/Nc2nnc3n2N=C(c2ccc(Cl)cc2)CS3)cc1 | 79.7%
CS(=O)(=O)Nc1cc(-c2cc3ncc(C#N)c(Nc4ccc(Oc5ccccc5)c(Cl)c4)c3s2)cnc1Cl | 20.5%
Cc1cc(C)c2c(n1)sc1c(Nc3ccc(O)cc3)ncnc12 | 13.4%
c1ccc(C2=Nc3ccccc3SC2)cc1 | 107%
COc1cc2c(cc1OCCCOc1cc3c(cc1OC)C(=O)N1CCC[C@H]1C=N3)C=CC(C)(C)O2 | 25.8%
O=[N+]([O-])c1cccc(N=C(Nc2cccc([N+](=O)[O-])c2)c2ccccc2)c1 | 70.4%
C=CCn1c(C)nc2cc(Nc3nc(N4CCOCC4)nc4nc[nH]c34)ccc21 | 85.6%
C=C1NC(=O)C(C(C)CC)NC(=O)C2CSCC(NC(=O)CCC(=O)O)C(=O)NC(Cc3ccccc3)C(=O)NC(C)C(=O)NC(CC(C)CC)C(=O)NC(C(=O)NC(Cc3ccccc3)C(=O)N3CCCC3C(=O)N2)C(C)OC(=O)C(CO)NC(=O)C(C(O)COC)N(C)C(=O)C(C(C)C)NC(=O)C(CC(C)CC)NC1=O (centres undefined) | 12.5% [6 µM]
